# Screening data deposited in PubChem BioAssay by Center for Chemical Genomics, University of Michigan.
# HIV TAR-Tat – TAR RNA-Tat peptide displacers, HIV-1, primary screen, biochemical, FRET, FAM/TAMRA-labeled Tat; z-score (test concentration not listed); hit rate 0.6% among 100,000; HIV-1 TAR RNA, Tat peptide displacement FRET; stronger effect = higher value; active = z-score of 3 or more in at least 2 runs
# CDC25B CDK2 inh – primary biochemical HTRF screen for blockers of M-phase inducer phosphatase 2 binding to CDK2/cyclin A; HTRF CDC25B-CDK2/CyclinA binding, anti-His/anti-Flag; stronger effect = higher value; z-score (concentration not given with the values); hit rate 0.72% among 94,000; AID 1259370, 2018; P30305+P24941; in the data active = z-score above about 3.2
# Starred values were filed as active, the others as inactive; . = no result given. Compounds with a hit are over-represented: about 0.9% of the library has one in this group of screens.
SMILES,HIV TAR-Tat,CDC25B CDK2 inh
COC(=O)[C@@]1(C)CC[C@]2(C)CC[C@]3(C)C(=CCC4[C@@]5(C)CCC(O)C(C)(C)C5CC[C@]43C)C2C1 (stereo not given in full),.,5.2*
CSCCC1COC(c2cccn2Cc2c(C)cc(C)cc2C)=N1 (stereo not given),0.83,-2
O=C1CC(c2cccc(Cl)c2)C2=C(CC(c3ccccc3Cl)CC2=O)N1 (stereo not given),0.46,3.1
CN1/C(=C\c2cc[n+](C)cc2)Sc2ccccc21,7.5*,0.14
O=C(Nc1cccc2cccnc12)c1ccco1,-0.13,5.6*
O=C(O)c1c(-c2ccc(F)cc2)noc1N1CCCCC1,-1.1,-1.1
O=C(CSc1n[nH]c(-c2ccccc2)n1)c1ccc(Cl)cc1,.,-1.4
CC1(C)CC(=O)C2=C(C1)Nc1ccccc1N(C(=S)Nc1ccccc1)C2c1ccco1 (stereo not given),.,-1.1
O=C(Nc1nn2c(-c3ccco3)nnc2s1)c1cccc(F)c1,-2.6,-2.1
Cc1onc(-c2ccccc2)c1NC(=O)Nc1ccc(C2=NC(C)(C)CO2)cc1,.,5.6*
O=C(CSc1nc2ccccc2c(=O)[nH]1)NCc1ccc2c(c1)OCO2,14*,.
O=C1CC(c2ccccc2C(F)(F)F)c2cc3c(cc2N1)OCCO3 (stereo not given),.,-0.84
Cc1cc(C)c(S(=O)(=O)Nc2cc(Br)c(O)c3ccccc23)c(C)c1,.,19*
COc1ccc2c(c1)c(=O)oc1cc3oc(C)c(-c4ccccc4)c3cc12,-1.6,-1.6
COc1ccc(NC(=O)C(C)Sc2nnc(Cc3c(C)nc4c(C)cccn4c3=O)n2C)cc1 (stereo not given),-0.94,7.2*
Cc1cc(Cl)ccc1NS(=O)(=O)c1ccc(-c2n[nH]c(C)c2C)s1,2.5,.
COc1ccc(-c2noc(-c3nnn(-c4ccc(F)cc4F)c3N)n2)cc1,0.19,.
CC1CN(C(=O)Nc2ccc(Cl)cc2)c2ccccc2O1 (stereo not given),3.9*,.
CC(C)NC(=O)c1sc(=S)n2c1[nH]c(=O)c1ccc(C(=O)NCCCN3CCCC3=O)cc12,8.5*,.
O=C(NCC(c1ccco1)N1CCOCC1)c1cc(-c2ccc3c(c2)OCCO3)on1 (stereo not given),0.14,-1.1
Cc1sc2ncn(CC(=O)N3CCCCCC3)c(=O)c2c1S(=O)(=O)N1CCN(C)CC1,.,19*
Cc1cc2ccccc2c(=O)n1CC(=O)O,-1.1,-1.8
CC1=C(c2ccccc2)S(=O)(=O)NC1=NCCCN1CCN(c2cc(C)ccc2C)CC1,-0.09,13*
O=C(c1ccc2c(c1)C(=O)c1ccccc1-2)c1ccccc1Br,.,-1.4
COc1c(Cl)c(C)c2c(c1Cl)OC(=O)c1c(C)c(Cl)c(O)c(Cl)c1O2,30*,.
SMILES,HIV TAR-Tat,CDC25B CDK2 inh
Nc1cc(S(=O)(=O)O)c(N)c2c1C(=O)c1ccccc1C2=O,.,-2.4
O=C(NCc1ccco1)c1ccc2nc(-c3cccs3)c(-c3cccs3)nc2c1,-0.7,.
Nc1nc(CN2CCN(c3ccccn3)CC2)nc(Nc2ccc(Oc3ccccc3)cc2)n1,0.33,.
N#CC1=C2SCN(Cc3ccco3)CN2C(=O)CC1c1ccc(OCc2ccc(Cl)cc2)cc1 (stereo not given),-1.6,-0.73
O=C(Nc1ccc2c(c1)OCCO2)Nc1nc(-c2ccccc2)cs1,0.81,-0.1
Nc1ccccc1Oc1nc(Br)nn1Cc1ccc(F)cc1,1.8,.
CCCN1CCN(c2cc(NCC)c3c4c(onc24)-c2ccccc2C3=O)CC1,-0.63,-1.8
S=c1[nH]nc(COc2cccc3cccnc23)n1-c1ccccc1,.,-1.4
Cc1cc(-c2ccc(S(=O)(=O)N3CCN(C(c4ccccc4)c4ccccc4)CC3)s2)on1,1.4,.
Cc1cc2c3c([nH]c2cc1S(=O)(=O)Nc1ccccc1)CCCC3=O,-1.3,.
COc1ccc2c(c1)c(=O)oc1cc3oc4c(c3cc12)CCCC4,3.7*,-0.98
CCOc1ccc(S(=O)(=O)Nc2cc3c(c4ccccc24)OC2(C3)N(C)c3ccccc3C2(C)C)cc1 (stereo not given),.,18*
Cc1ccc2nc(NCCO)c3nnnn3c2c1,-3.9,.
CCN1CCN(C(=O)Cn2ncc3c4ccccc4n(C)c3c2=O)CC1,0.06,-0.94
COCCCNc1nc(N)c([N+](=O)[O-])c(Nc2cccc(F)c2)n1,-0.01,.
O=C(O)C1Nc2c(O)cccc2C2C=CCC12 (stereo not given),.,3.8
CCNc1cc(N2CCN(CCO)CC2)c2noc3c2c1C(=O)c1ccccc1-3,15*,8.1*
COc1ccc(C2CC(=O)N3CN(Cc4ccco4)CSC3=C2C#N)cc1OC (stereo not given),1.1,5.5*
O=C(O)c1ccc2c(=O)n(CC3CCCO3)c(=S)[nH]c2c1 (stereo not given),.,-1.7
CCCN1C(=O)C2(/C(=C(/O)c3ccc(C)c(F)c3)C(=O)C(=O)N2CC2CCCO2)c2ccccc21 (stereo not given),-0.71,-0.53
Cc1cc(-c2ccc(C)c(S(=O)(=O)Nc3cc(Cl)ccc3C)c2)on1,0.78,.
O=C(Nc1ccc(F)cc1F)N1CCN(c2nc3ccccc3s2)CC1,1.8,-1.2
COc1ccc(-c2ccnc(SCc3c(F)cccc3Cl)n2)cc1,.,-1
O=C(CN1c2ccccc2NC2=C(C(=O)CCC2)C1c1cccs1)Nc1ccccc1 (stereo not given),0.18,.
Cc1ccc(-c2c(N3CCc4ccccc4C3)c(=O)c2=O)cc1,2.5,.
SMILES,HIV TAR-Tat,CDC25B CDK2 inh
Cn1c(=O)c2c(-c3ccc(Br)cc3)n(-c3ccc4c(c3)nc(CO)n4C)cc2n(C)c1=O,1.7,15*
O=C(Nc1ccc(F)cc1)Nc1nnc(N2CCc3ccccc32)s1,2.3,-0.65
Cc1ccc(C(=O)NC2CC2)cc1NC(=O)C1=CSCCO1,1.2,.
CC1CCN(S(=O)(=O)N2CCCC(C(=O)Nc3ccc(Br)cc3F)C2)CC1 (stereo not given),-0.51,.
CC1CCCCN1CCN1C(=O)c2cc3ccccc3n2CC1(C)C(=O)NC1CCCCC1 (stereo not given),18*,.
CSc1sc(C(=O)NNC(=O)Nc2ccc(Cl)cc2)c2c1C1(CCC2)SCCS1,.,-1.5
COc1cccc([C@@H]2Nc3ccc(C(=O)O)cc3[C@@H]3C=CC[C@@H]32)c1,14*,2
O=C(Nc1cnc2ccccc2c1)c1ccco1,0.67,.
CC(C)OC(=O)Cn1c2ccccc2c2nc3ccccc3nc21,2.9,-1.4
CCN1CCN(C(=O)c2c(C)oc3ncnc(N4CCCCC4)c23)CC1,-0.83,.
Cc1ccc(CSc2nc3c(c(=O)[nH]2)C(c2cc(C)ccc2C)CC(=O)N3)cc1 (stereo not given),1.5,-1.4
O=C1C[C@@H](c2ccc(O)c(O)c2)Oc2cc(O[C@H]3O[C@@H](CO)[C@H](O)[C@@H](O)[C@@H]3O)cc(O)c21,3.2,.
CNC(=O)CCc1nc2sc3c(c2c(=O)[nH]1)CCCCC3,0.79,.
